Rows were chosen to be rich in hits. Some 2.3% of all compounds tested hit in one or more screens of this group.
ERp5 block = inhibitors of ERp5-driven insulin aggregation, primary screen, biochemical, turbidity, absorbance 650 nm, single point; inhibition, % at 9.99 µM; actives 0.05% (n = 350,000); 90 min; AID 651711, 2012; Protein disulfide-isomerase A6 (Homo sapiens), Q15084;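 active = mean replicate inhibition above about 25%, with every replicate also reaching it, limit read from the data, passing the limit was not always enough; inconclusive = only one of those two criteria met; inactive = neither criterion met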
SIRT5 inh = SIRT5 desuccinylase inhibitors, primary screen, biochemical, fluorescence imaging, single point, set 5. NAD-dependent protein deacylase sirtuin-5, mitochondrial (Homo sapiens), Q9NXA8. Purified SirT5, succinyl-peptide AMC, trypsin-coupled fluorescence. inhibition, % at 15 µM. actives 1.1% (n = 330,000). AID 652115, 2013; in the data active = inhibition above about 15%; inconclusive = no clear call, values can overlap the other calls
PDI inh = inhibitors of human PDI, primary screen, biochemical, turbidity, single point, plate reader; PDI insulin aggregation turbidity, A650, 90 min; actives 0.052% (n = 350,000); Protein disulfide-isomerase (Homo sapiens), P07237; inhibition, % at 10 µM;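 active = mean inhibition across replicates of 30% or more, whatever share of single replicates reach that level; inconclusive = mean inhibition below 30% while every single replicate reaches 30%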
Target sequence (P07237 whole entry, looked up): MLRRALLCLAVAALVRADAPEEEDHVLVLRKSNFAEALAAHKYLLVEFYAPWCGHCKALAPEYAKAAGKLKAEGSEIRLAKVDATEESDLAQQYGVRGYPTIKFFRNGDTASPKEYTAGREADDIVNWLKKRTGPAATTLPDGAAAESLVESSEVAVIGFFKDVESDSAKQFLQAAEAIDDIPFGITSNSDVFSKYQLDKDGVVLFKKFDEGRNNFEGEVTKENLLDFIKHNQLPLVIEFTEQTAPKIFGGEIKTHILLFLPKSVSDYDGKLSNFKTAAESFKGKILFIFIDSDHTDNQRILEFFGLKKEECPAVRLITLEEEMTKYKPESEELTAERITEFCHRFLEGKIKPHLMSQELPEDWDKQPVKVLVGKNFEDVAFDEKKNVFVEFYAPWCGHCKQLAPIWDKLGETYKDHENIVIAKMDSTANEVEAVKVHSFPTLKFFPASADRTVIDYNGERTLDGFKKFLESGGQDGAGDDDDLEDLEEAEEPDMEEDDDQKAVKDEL
DENV2 CPE = inhibitors of DENV2 cytopathic effect, primary screen, cell-based, plate reader, single concentration; DENV2-infected cells, cytopathic effect rescue; CPE inhibition, % at 9.99 µM; actives 1.7% (n = 350,000); in the data active = CPE inhibition above about 20%, passing the limit was not always enough; inconclusive = no clear call, values can overlap the other calls; tested in BHK-21 cells;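 also: 0% = median of neutral control wells and 100% = median of positive control wells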
Rtt109 Vps75 = inhibitors of C. albicans Rtt109/Vps75 HAT, primary screen, biochemical, ThioGlo CoA-SH fluorescence, plate reader; purified Rtt109/Vps75, 4 h; inhibition, % at 34.9 µM; actives 0.16% (n = 330,000); AID 540336, 2011;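 active = inhibition of at least 50% in every replicate; inconclusive = best replicate reaches 50% inhibition but some replicates fall short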
* = called active by the depositor.

What do the screens show for `CC(C)CN(C(=O)COC(=O)c1cc(=O)[nH]c2ccccc12)c1c(N)n(Cc2ccccc2)c(=O)[nH]c1=O`?
ERp5 block: 3; SIRT5 inh: 0; PDI inh: 0; DENV2 CPE: 16; Rtt109 Vps75: 21

What do the screens show for `C[C@H]1CN([C@@H](C)CO)C(=O)Cc2cc(NS(=O)(=O)c3ccc(F)cc3)ccc2O[C@@H]1CN(C)S(C)(=O)=O`?
ERp5 block: 12; SIRT5 inh: 2; DENV2 CPE: 46*

How did CCC(C)[C@H](NS(=O)(=O)c1ccc(C)cc1)C(=O)N1CCC(C(=O)N2CCC(C(=O)OC)CC2)CC1 (stereo not given in full) do in these assays?
ERp5 block: -6; DENV2 CPE: 82*; Rtt109 Vps75: 0

Results for CC(C)(C)c1ccc(S(=O)(=O)NC(=O)C2(C)CCN2C(=O)CC2CCCCC2)cc1 (stereo not given) ?
ERp5 block: 7; SIRT5 inh: 0; PDI inh: 0; DENV2 CPE: -16

Results for C[C@H](CO)N1C[C@H](C)[C@@H](CN(C)Cc2cncnc2)Oc2ncc(C#CC3CCCCC3)cc2C1=O ?
ERp5 block: -1; DENV2 CPE: -7

Results for C[C@H]1CN([C@@H](C)CO)C(=O)c2cc(NC(=O)Nc3ccc(C(F)(F)F)cc3)ccc2O[C@H]1CN(C)CC1CC1 ?
ERp5 block: -4; SIRT5 inh: 1; DENV2 CPE: 18

How did COc1ccc(NC(=O)N(C)C[C@H]2Oc3c(cccc3N(C)C)C(=O)N([C@@H](C)CO)C[C@@H]2C)cc1 do in these assays?
ERp5 block: 2; SIRT5 inh: -3; DENV2 CPE: 13

What do the screens show for `CC(C)CC#Cc1ccc2c(c1)O[C@@H](CN(C)C(=O)c1cccc(F)c1)[C@H](C)CN([C@@H](C)CO)S2(=O)=O`?
ERp5 block: -3; SIRT5 inh: 22*; DENV2 CPE: -1

How did C[C@@H]1CN([C@@H](C)CO)C(=O)c2cc(NS(=O)(=O)c3ccccc3)ccc2O[C@@H](C)CCCCO[C@@H]1CN(C)S(=O)(=O)c1ccc(Cl)cc1 do in these assays?
ERp5 block: 0; SIRT5 inh: 5; DENV2 CPE: 19

What do the screens show for `O=C(c1ccccc1)N1CC[C@@H]2[C@H]1c1cc(C#Cc3cccc(F)c3)ccc1N[C@@H]2CO`?
DENV2 CPE: 43*

Results for Cc1cc(O)c(C(C[N+](=O)[O-])c2ccc(Cl)cc2Cl)c(=O)o1 (stereo not given) ?
ERp5 block: 4; SIRT5 inh: -5; PDI inh: 5; Rtt109 Vps75: 56*

How did O=C(C[C@H]1CC[C@H](NC(=O)NC2CCCC2)[C@@H](CO)O1)NCc1ccc(F)cc1 do in these assays?
ERp5 block: 3; SIRT5 inh: 1; DENV2 CPE: -5

How did COc1ccccc1CNC(=O)C[C@@H]1C[C@@H]2c3cc(N(C)C)ccc3O[C@@H]2[C@H](CO)O1 do in these assays?
ERp5 block: 0; SIRT5 inh: -3; DENV2 CPE: 4

Results for COc1cc(NC(=S)NCc2cccnc2)c(OC)cc1Cl ?
ERp5 block: -8; SIRT5 inh: 1; PDI inh: 2; DENV2 CPE: 0; Rtt109 Vps75: 56*

Results for CCC(=O)Nc1ccc2c(c1)C(=O)N(C)C[C@@H](OC)[C@@H](C)CN(CCc1ccccc1)[C@H](C)CO2 ?
ERp5 block: 6; SIRT5 inh: -1; DENV2 CPE: 4

Results for Cn1c(SCc2nc(-c3ccccc3)no2)nnc1-c1cccs1 ?
PDI inh: 5; Rtt109 Vps75: 4

How did Cc1ccc(S(=O)(=O)N(C)C[C@@H]2Oc3ccc(NC(=O)NC4CCCCC4)cc3C(=O)N([C@H](C)CO)C[C@@H]2C)cc1 do in these assays?
ERp5 block: 1; SIRT5 inh: 8; DENV2 CPE: 28*

What do the screens show for `CN(c1ccc(C(=O)Nc2ccc3c(c2)OCCO3)cc1)S(C)(=O)=O`?
ERp5 block: -1; PDI inh: -5; Rtt109 Vps75: -3

What do the screens show for `Nc1nc2c(ncn2[C@@H]2O[C@H](CNCc3ccccc3)[C@@H](O)[C@H]2O)c(=O)[nH]1`?
ERp5 block: -3; SIRT5 inh: 1; DENV2 CPE: -4

Results for CNC[C@@H]1OCCCC[C@H](C)Oc2ccc(NS(C)(=O)=O)cc2C(=O)N([C@@H](C)CO)C[C@@H]1C ?
ERp5 block: 0; SIRT5 inh: 5; DENV2 CPE: 132*

How did Cc1cc(F)ccc1-c1cc(C(=O)NCc2ccco2)[nH]n1 do in these assays?
ERp5 block: 4; PDI inh: 10; DENV2 CPE: 57*

How did COCCCNC1=C(C#N)C(=O)NC(c2cccc([N+](=O)[O-])c2)S1 (stereo not given) do in these assays?
ERp5 block: -2; PDI inh: -4; DENV2 CPE: -10

What do the screens show for `Cc1cccc(-c2ccc([C@H]3[C@@H](CO)N4CCCCN(C(=O)c5cccnc5)C[C@@H]34)cc2)c1`?
ERp5 block: 0; SIRT5 inh: -2; DENV2 CPE: 32*

Results for O=C(N[C@H]1CC[C@H](CC(=O)N2CCc3ccccc3C2)O[C@H]1CO)C1CCC1 ?
ERp5 block: 1; SIRT5 inh: 2; DENV2 CPE: 2

Results for CC(C)NC(=O)Nc1ccc2c(c1)CC(=O)N([C@H](C)CO)C[C@H](C)[C@@H](CN(C)C(=O)Nc1ccc3c(c1)OCO3)O2 ?
ERp5 block: -2; SIRT5 inh: 6

What do the screens show for `COc1ccccc1/C=N/NC(=O)c1ccccc1Cl`?
ERp5 block: 3; SIRT5 inh: -1; PDI inh: 10; DENV2 CPE: 5; Rtt109 Vps75: -6

What do the screens show for `Brc1ccc(OCc2nnc(SCC3CCCCC3)o2)cc1`?
ERp5 block: 6; SIRT5 inh: 0; PDI inh: 2; DENV2 CPE: 29*; Rtt109 Vps75: 1

What do the screens show for `COc1ccc(CN(CCC(c2ccccc2)c2ccc(OC(C)C)cc2)C(=O)CCl)cc1OC` (stereo not given)?
PDI inh: 86*; Rtt109 Vps75: 4

What do the screens show for `O=C(/C=C/c1ccc2c(c1)OCO2)c1ccc(O)cc1O`?
ERp5 block: 5; SIRT5 inh: -1; PDI inh: 73*; DENV2 CPE: 4; Rtt109 Vps75: 3

How did C[C@H](CO)N1C[C@H](C)[C@H](CN(C)C(=O)c2ccccc2F)Oc2cc(C#CCN(C)C)ccc2S1(=O)=O do in these assays?
ERp5 block: -2; SIRT5 inh: -4; DENV2 CPE: 16

Compound activity (PubChem)
